# Assay results: the supplement of paper PMC8728848
# Shown is part of a subset that was picked to be rich in the strongest signals.
# B1: OrfX (Escherichia coli), Q9X4B6_ECOLX (protein)
# chain: MIKIARIAVTLGLLSSLGAQAYAAGLVVNDNDLRNDLAWLSDRGVIHLSLSTWPLSQEEIARALKKAKPSYSSEQVVLARINQRLSALKADFRVTGYTSTDQPGTPQGFGQTQPADNSLGLAFNNSGEWWDVHLQGNVEGGERISNGSRFNANGAYGAVKFWNQWLSFGQVPQWWGPGYEGSLIRGDAMRPMTGFLMQRAEQAAPETWWLRWVGPWQYQISASQMNQYTAVPHAKIIGGRFTFTPFQSLELGASRIMQWGGEGRPQSFSSFWDGFTGHDNTGTDNEPGNQLAGFDFKFKLEPTLGWPVSFYGQMVGEDESGYLPSANMFLGGVEGHHGWGKDTVNWYVEAHDTRTNMSRTNYSYTHHIYKDGYYQQGYPLGDAMGGDGQLIAGKVELITEDNQRWSTRLVYAKVNPENQSINKAFPHADTLKGLQLGWSGDVYQSVRLNTSLWYTNANNSDSDDVGASAGIEIPFSL
# Experiments:
# Assay in all cases: glycan array binding signal (z-score within array); higher = stronger binding
# Settings in all cases: glycan notation: IUPAC condensed, linker removed
# [1] = target: Fuc(a1-2)Gal(b1-4)GlcNAc(b1-3)Gal(b1-4)GlcNAc
# Procedure, shortened: (§1)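 Arrays were curated from the Consortium for Functional Glycomics database, 3228 in total, and kept only where the protein sequence was available. Binding is expressed as a within-array Z-score. This score was averaged across arrays of the same protein sequence at different concentrations or buffers and across linkers, and negative values can be read as non-binding.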
# [2] = target: Fuc(a1-2)Gal(b1-4)GlcNAc(b1-3)[Fuc(a1-2)Gal(b1-4)GlcNAc(b1-6)]GalNAc
# Procedure, shortened: as §1
# [3] = target: Fuc(a1-2)Gal(b1-4)[Fuc(a1-3)]GlcNAc(b1-2)Man(a1-3)[Fuc(a1-2)Gal(b1-4)[Fuc(a1-3)]GlcNAc(b1-2)Man(a1-6)]Man(b1-4)GlcNAc(b1-4)GlcNAc
# Procedure, shortened: as §1
# [4] = target: Fuc(a1-2)Gal(b1-4)[Fuc(a1-3)]GlcNAc(b1-2)[Fuc(a1-2)Gal(b1-4)[Fuc(a1-3)]GlcNAc(b1-4)]Man(a1-3)[Fuc(a1-2)Gal(b1-4)[Fuc(a1-3)]GlcNAc(b1-2)Man(a1-6)]Man(b1-4)GlcNAc(b1-4)GlcNAc
# Procedure, shortened: as §1
# [5] = target: Fuc(a1-2)Gal(b1-4)[Fuc(a1-3)]GlcNAc(b1-3)Gal(b1-4)[Fuc(a1-3)]GlcNAc(b1-3)Gal(b1-4)[Fuc(a1-3)]GlcNAc
# Procedure, shortened: as §1
# [6] = target: Fuc(a1-2)Gal(b1-4)[Fuc(a1-3)]GlcNAc(b1-3)GalNAc
# Procedure, shortened: as §1
# [7] = target: Fuc(a1-2)[Gal(a1-3)]Gal(b1-4)[Fuc(a1-3)]Glc
# Procedure, shortened: as §1
# [8] = target: Fuc(a1-2)[Gal(a1-4)]Gal(b1-4)GlcNAc
# Procedure, shortened: as §1
# [9] = target: Fuc(a1-2)[GalNAc(a1-3)]Gal
# Procedure, shortened: as §1
# [10] = target: Fuc(a1-2)[GalNAc(a1-3)]Gal(b1-4)Glc
# Procedure, shortened: as §1
# [11] = target: Fuc(a1-2)[GalNAc(a1-3)]Gal(b1-4)[Fuc(a1-3)]GlcNAc
# Procedure, shortened: as §1
# [12] = target: Fuc(a1-3)[Gal3S(b1-4)]GlcNAc6S
# Procedure, shortened: as §1
# Gal(a1-3)Gal(b1-4)Glc = target: Gal(a1-3)Gal(b1-4)Glc
# Procedure, shortened: as §1
# [13] = target: Gal(a1-4)Gal(b1-4)GlcNAc(b1-3)Gal(b1-4)Glc
# Procedure, shortened: as §1
# [14] = target: Gal(b1-3)GalNAc(a1-3)[Fuc(a1-2)]Gal(b1-4)Glc
# Procedure, shortened: as §1
# [15] = target: Gal(b1-3)GlcNAc(b1-2)Man(a1-3)[GlcNAc(b1-4)][Gal(b1-3)GlcNAc(b1-2)Man(a1-6)]Man(b1-4)GlcNAc(b1-4)GlcNAc
# Procedure, shortened: as §1
# [16] = target: Gal(b1-4)GalNAc(b1-3)[Fuc(a1-2)]Gal(b1-4)GlcNAc
# Procedure, shortened: as §1
# [17] = target: Gal(b1-4)GlcNAc(b1-2)Man(a1-3)Man(b1-4)GlcNAc(b1-4)GlcNAc
# Procedure, shortened: as §1
# Gal(b1-4)GlcNAc6P = target: Gal(b1-4)GlcNAc6P
# Procedure, shortened: as §1
# Gal(b1-6)Gal = target: Gal(b1-6)Gal
# Procedure, shortened: as §1
# Gal3S(b1-4)Glc = target: Gal3S(b1-4)Glc
# Procedure, shortened: as §1
# [18] = target: Gal3S(b1-4)[Fuc(a1-3)]Glc6S
# Procedure, shortened: as §1
# Gal6S(b1-4)GlcNAc6S = target: Gal6S(b1-4)GlcNAc6S
# Procedure, shortened: as §1
# GalNAc(b1-4)Gal(b1-4)Glc = target: GalNAc(b1-4)Gal(b1-4)Glc
# Procedure, shortened: as §1
# GalNAc6S(b1-4)GlcNAc = target: GalNAc6S(b1-4)GlcNAc
# Procedure, shortened: as §1
# [19] = target: GlcNAc(a1-4)Gal(b1-4)GlcNAc(b1-3)Gal(b1-4)[Fuc(a1-3)]GlcNAc(b1-3)Gal(b1-4)[Fuc(a1-3)]GlcNAc
# Procedure, shortened: as §1
# [20] = target: GlcNAc(b1-3)[GlcNAc(b1-4)][GlcNAc(b1-6)]GlcNAc
# Procedure, shortened: as §1
# [21] = target: Man(a1-2)Man(a1-2)Man(a1-6)[Man(a1-3)]Man
# Procedure, shortened: as §1
# [22] = target: Neu5Ac(a2-3)Gal(b1-3)GlcNAc(b1-3)Gal(b1-3)GlcNAc
# Procedure, shortened: as §1
# [23] = target: Neu5Ac(a2-3)Gal(b1-3)GlcNAc6S
# Procedure, shortened: as §1
# [24] = target: Neu5Ac(a2-3)Gal(b1-3)[Neu5Ac(a2-6)]GlcNAc(b1-3)[Fuc(a1-3)[Gal(b1-4)]GlcNAc(b1-6)]Gal(b1-4)Glc
# Procedure, shortened: as §1
# [25] = target: Neu5Ac(a2-3)Gal(b1-4)GlcNAc(b1-2)Man
# Procedure, shortened: as §1
# [26] = target: Neu5Ac(a2-3)Gal(b1-4)[Fuc(a1-3)]GlcNAc(b1-3)Gal(b1-4)[Fuc(a1-3)]GlcNAc(b1-3)Gal(b1-4)[Fuc(a1-3)]GlcNAc
# Procedure, shortened: as §1
# [27] = target: Neu5Ac(a2-3)Gal(b1-4)[Fuc(a1-3)]GlcNAc(b1-3)GalNAc
# Procedure, shortened: as §1
# [28] = target: Neu5Ac(a2-6)Gal(b1-4)GlcNAc(b1-3)Gal(b1-4)GlcNAc(b1-3)Gal(b1-4)GlcNAc
# Procedure, shortened: as §1
# [29] = target: Neu5Ac(a2-6)Gal(b1-4)GlcNAc(b1-6)GalNAc
# Procedure, shortened: as §1
# [30] = target: Neu5Ac(a2-8)Neu5Ac(a2-3)Gal(b1-3)GalNAc(b1-4)[Neu5Ac(a2-8)Neu5Ac(a2-3)]Gal(b1-4)Glc
# Procedure, shortened: as §1
# Neu5Ac(b2-6)GalNAc = target: Neu5Ac(b2-6)GalNAc
# Procedure, shortened: as §1
# [31] = target: Neu5Ac9Ac(a2-3)Gal(b1-3)GlcNAc
# Procedure, shortened: as §1
binder,measurement,setting,value
B1,glycan array binding signal (z-score),[1],-0.191
same,glycan array binding signal (z-score),[2],0.429
same,glycan array binding signal (z-score),[3],0.202
same,glycan array binding signal (z-score),[4],-0.108
same,glycan array binding signal (z-score),[5],-0.02
same,glycan array binding signal (z-score),[6],4.3
same,glycan array binding signal (z-score),[7],-0.132
same,glycan array binding signal (z-score),[8],-0.32
same,glycan array binding signal (z-score),[9],-0.116
same,glycan array binding signal (z-score),[10],-0.196
same,glycan array binding signal (z-score),[11],0.042
same,glycan array binding signal (z-score),[12],2.97
same,glycan array binding signal (z-score),Gal(a1-3)Gal(b1-4)Glc,-0.261
same,glycan array binding signal (z-score),[13],-0.181
same,glycan array binding signal (z-score),[14],-0.182
same,glycan array binding signal (z-score),[15],0.214
same,glycan array binding signal (z-score),[16],-0.145
same,glycan array binding signal (z-score),[17],-0.266
same,glycan array binding signal (z-score),Gal(b1-4)GlcNAc6P,0.611
same,glycan array binding signal (z-score),Gal(b1-6)Gal,0.048
same,glycan array binding signal (z-score),Gal3S(b1-4)Glc,0.076
same,glycan array binding signal (z-score),[18],2.79
same,glycan array binding signal (z-score),Gal6S(b1-4)GlcNAc6S,2.74
same,glycan array binding signal (z-score),GalNAc(b1-4)Gal(b1-4)Glc,0.667
same,glycan array binding signal (z-score),GalNAc6S(b1-4)GlcNAc,-0.318
same,glycan array binding signal (z-score),[19],10.6
same,glycan array binding signal (z-score),[20],11.2
same,glycan array binding signal (z-score),[21],-0.231
same,glycan array binding signal (z-score),[22],-0.096
same,glycan array binding signal (z-score),[23],-0.301
same,glycan array binding signal (z-score),[24],-0.357
same,glycan array binding signal (z-score),[25],7.89
same,glycan array binding signal (z-score),[26],-0.34
same,glycan array binding signal (z-score),[27],7.1
same,glycan array binding signal (z-score),[28],-0.288
same,glycan array binding signal (z-score),[29],3.4
same,glycan array binding signal (z-score),[30],-0.409
same,glycan array binding signal (z-score),Neu5Ac(b2-6)GalNAc,-0.166
same,glycan array binding signal (z-score),[31],-0.162
